Source: PubChem BioAssay (NCI)
Compounds without any hit were thinned out: in the full panel of roughly 83,000, 20% have a hit.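 Values shown are percent growth following 48 h exposure of cells in 96-well plates to a single concentration of compound; below 10 was considered active.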 The source made the active and inactive calls.

Assays:
Assay in all cases: NCI-60 one-dose screen, 48 h (100 = growth as untreated, 0 = no growth, -100 = all killed)
Conditions in all cases: 10 µM unless noted
T-47D breast = system: T-47D breast
BT-549 breast = system: BT-549 breast
MDA-MB-435 melanoma = system: MDA-MB-435 melanoma
SW-620 colon = system: SW-620 colon
MCF7 breast = system: MCF7 breast
HCT-116 colon = system: HCT-116 colon
HCC-2998 colon = system: HCC-2998 colon
KM12 colon = system: KM12 colon

Measured: growth

O=c1[nH]cc(Nc2cc(Cl)c3nonc3c2[N+](=O)[O-])c(=O)[nH]1
inactive: T-47D breast 101% | BT-549 breast 114% | SW-620 colon 89.8% | MCF7 breast 109% | HCT-116 colon 99.1% | HCC-2998 colon 90.6% | KM12 colon 109%
active: MDA-MB-435 melanoma -41.2%

CSc1nc2nc3c(nc2c(=O)n1C)C(=O)c1ccccc1C3=O
active: T-47D breast -45.3% | BT-549 breast -94.8% | MDA-MB-435 melanoma -83.6% | SW-620 colon -55.7% | MCF7 breast -62.2% | HCT-116 colon -37.6% | HCC-2998 colon -70.1% | KM12 colon -64.2%

O=C(/C=C/c1ccc([N+](=O)[O-])cc1)c1ccc2c3c(cccc13)CC2
inactive: T-47D breast 69.1% | BT-549 breast 84% | MDA-MB-435 melanoma 97.8% | SW-620 colon 47.1% | MCF7 breast 22% | HCT-116 colon 38.6% | HCC-2998 colon 79.3% | KM12 colon 72.5%

Clc1ccc2[nH]cc(-c3cncn3CCc3ccccc3)c2c1
inactive: T-47D breast 13.2% | BT-549 breast 40.3% | MDA-MB-435 melanoma 50.9% | SW-620 colon 72.8% | MCF7 breast 53.2% | HCT-116 colon 44.1% | HCC-2998 colon 89.2% | KM12 colon 72.9%

O=[N+]([O-])c1ccc(NS(=O)(=O)c2ccc(Cl)c(Cl)c2)cc1
inactive: T-47D breast 60.2% | BT-549 breast 76.8% | MDA-MB-435 melanoma 88.9% | SW-620 colon 103% | MCF7 breast 79.7% | HCT-116 colon 85.3% | HCC-2998 colon 68.9% | KM12 colon 90.1%

COc1ccc2nc(N/N=C(\C)c3ccccn3)cc(C)c2c1
active: T-47D breast 0.953% | BT-549 breast -87.8% | MDA-MB-435 melanoma -94.9% | SW-620 colon -68% | MCF7 breast -74.6% | HCT-116 colon -68.7% | HCC-2998 colon -68.3% | KM12 colon -35.7%

O=C(Nc1ccccc1S)c1ccccc1
inactive: T-47D breast 105% | BT-549 breast 99.9% | MDA-MB-435 melanoma 101% | SW-620 colon 98.5% | MCF7 breast 91.1% | HCT-116 colon 96.2% | HCC-2998 colon 109% | KM12 colon 104%

O=C(Nc1ccccc1)c1cc(-n2cnc([N+](=O)[O-])c2)cc(-n2cnc([N+](=O)[O-])c2)n1
inactive: T-47D breast 107% | BT-549 breast 113% | MDA-MB-435 melanoma 122% | SW-620 colon 99.7% | MCF7 breast 116% | HCT-116 colon 103% | HCC-2998 colon 65.2% | KM12 colon 94.1%

O=C1/C(=C/c2ccc(F)cc2)Cc2ccccc21
inactive: T-47D breast 103% | BT-549 breast 89.6% | MDA-MB-435 melanoma 107% | SW-620 colon 104% | MCF7 breast 27.3% | HCT-116 colon 87.9% | HCC-2998 colon 89.9% | KM12 colon 106%

COc1cc(-c2nc3sc4c(c3c(=O)[nH]2)CCCCCC4)cc(OC)c1OC
active: MDA-MB-435 melanoma -18% | HCC-2998 colon -1.77%
inactive: T-47D breast 32.8% | BT-549 breast 53.1% | SW-620 colon 30.3% | MCF7 breast 15% | HCT-116 colon 20.3% | KM12 colon 28.6%

BrC1CC(Br)c2c1c1c(c3c2C(Br)CC3Br)C(Br)CC1Br (centres undefined)
inactive: T-47D breast 91.8% | BT-549 breast 125% | MDA-MB-435 melanoma 103% | SW-620 colon 83% | MCF7 breast 49.6% | HCT-116 colon 80.9% | HCC-2998 colon 87.5% | KM12 colon 129%

CCN(CC)CCOCC[C@H]1CC[C@H]2[C@@H]3[C@H](C)Cc4cc(OS(N)(=O)=O)ccc4[C@H]3CC[C@]12C
active: T-47D breast -46.4% | BT-549 breast -53.4% | MDA-MB-435 melanoma -63.7% | SW-620 colon -77.5% | MCF7 breast -63.1% | HCT-116 colon -98.4% | HCC-2998 colon -92.7% | KM12 colon -80.8%

COC(=O)c1cc2oc(/C=N\NC(=O)c3cc4oc(C)c(C)c4[nH]3)cc2[nH]1
inactive: T-47D breast 90.2% | BT-549 breast 91.3% | MDA-MB-435 melanoma 96.6% | SW-620 colon 108% | MCF7 breast 86.8% | HCT-116 colon 101% | HCC-2998 colon 101% | KM12 colon 108%

O=C1N=C(N2CCOCC2)S/C1=C\c1cn(-c2ccccc2)nc1-c1ccccc1
inactive: T-47D breast 62.4% | BT-549 breast 53.8% | MDA-MB-435 melanoma 65.3% | SW-620 colon 98.8% | MCF7 breast 81.5% | HCT-116 colon 64.4% | HCC-2998 colon 100% | KM12 colon 96.4%

Fc1ccccc1C1c2ccccc2-c2nccn21 (centres undefined)
inactive: T-47D breast 91.3% | BT-549 breast 106% | MDA-MB-435 melanoma 108% | SW-620 colon 107% | MCF7 breast 101% | HCT-116 colon 90.1% | HCC-2998 colon 103% | KM12 colon 93.8%

Cc1cc(C)nc(NS(=O)(=O)c2ccc(Nc3nc4nc(SCc5ccccc5)nc(-c5ccc(O)cc5)c4c(=O)[nH]3)cc2)n1
inactive: T-47D breast 79.1% | BT-549 breast 107% | MDA-MB-435 melanoma 94.9% | SW-620 colon 101% | MCF7 breast 104% | HCT-116 colon 103% | HCC-2998 colon 100% | KM12 colon 107%

COc1cnc2c(c1)C(=O)c1c-2n(CCCN2CCCC2)c(=O)c2cc(F)ccc12
inactive: MDA-MB-435 melanoma 16% | HCC-2998 colon 16.9%
active: T-47D breast -4.54% | BT-549 breast -6.57% | SW-620 colon -33.2% | MCF7 breast 3.93% | HCT-116 colon -77.3% | KM12 colon -12.6%

COc1ccc(C(=O)/C=C/c2cccc(Nc3ccnc4cc(Cl)ccc34)c2)cc1
active: HCT-116 colon 9.57%
inactive: T-47D breast 15.7% | BT-549 breast 20.6% | MDA-MB-435 melanoma 28.1% | SW-620 colon 19% | MCF7 breast 23.4% | HCC-2998 colon 68.8% | KM12 colon 53%

C[C@]12CC[C@H](O)CC1=CC[C@@H]1[C@@H]2CC[C@]2(C)C(c3cccnc3)=CC[C@@H]12
inactive: T-47D breast 55.6% | BT-549 breast 59.5% | MDA-MB-435 melanoma 19.8% | SW-620 colon 72.7% | MCF7 breast 61.4% | HCT-116 colon 58.7% | HCC-2998 colon 74.6% | KM12 colon 52.8%

C/C(=C\CCc1ccoc1)CC/C=C(\C)CCCC1COC(=O)C1 (centres undefined)
inactive: T-47D breast 87.7% | BT-549 breast 108% | MDA-MB-435 melanoma 88.8% | SW-620 colon 103% | MCF7 breast 90.6% | HCT-116 colon 98.2% | HCC-2998 colon 107% | KM12 colon 93.3%

C[C@H]1c2cccc(O)c2C(O)=C2C(=O)[C@]3(O)C(O)=C(C(N)=O)C(=O)[C@@H](N(C)C)[C@@H]3[C@@H](O)[C@@H]21
inactive: T-47D breast 53.1% | BT-549 breast 33.8% | MDA-MB-435 melanoma 50.7% | SW-620 colon 65.9% | MCF7 breast 58.9% | HCT-116 colon 18.6% | HCC-2998 colon 27.1% | KM12 colon 54.1%

COc1cc(NC(C)CCCN)c2nc(C)ccc2c1Oc1ccc(F)cc1 (centres undefined)
inactive: T-47D breast 87.4% | BT-549 breast 70.5% | MDA-MB-435 melanoma 104% | SW-620 colon 67% | MCF7 breast 62.1% | HCT-116 colon 33.9% | HCC-2998 colon 21.6% | KM12 colon 78.9%

CN(C)c1ccc(-c2nc3ncc(Br)cc3o2)cc1
inactive: T-47D breast 75.7% | BT-549 breast 78.3% | MDA-MB-435 melanoma 115% | SW-620 colon 99.3% | MCF7 breast 97.6% | HCT-116 colon 86.8% | HCC-2998 colon 85% | KM12 colon 113%

CC[n+]1c(/C=C/c2ccc(N3CCCC3)cc2)cccc1/C=C/c1ccc(N2CCCC2)cc1
active: T-47D breast -61% | BT-549 breast -89.7% | MDA-MB-435 melanoma -70.7% | SW-620 colon -88.1% | MCF7 breast -85.5% | HCT-116 colon -54.7% | HCC-2998 colon -82.5% | KM12 colon -81.5%

Cc1cc2c(cc1C)[n+](Cc1ccc3ccccc3n1)cn2Cc1ccc2ccccc2n1
active: T-47D breast -1.32% | BT-549 breast -45.9% | MDA-MB-435 melanoma -24.5% | SW-620 colon 9.34% | MCF7 breast 7.12% | HCT-116 colon -0.984% | HCC-2998 colon 3.84% | KM12 colon -7.23%

Nc1nc2c(c(=O)[nH]1)C1(C(=O)Nc3ccccc31)c1c(nc(N)[nH]c1=O)N2
inactive: T-47D breast 92.3% | BT-549 breast 102% | MDA-MB-435 melanoma 106% | SW-620 colon 97.3% | MCF7 breast 94.8% | HCT-116 colon 116% | HCC-2998 colon 114% | KM12 colon 101%

COc1cc(C2CC(C3C(=O)N(C)C(=O)N(C)C3=O)=NN2C=O)cc(OC)c1OC (centres undefined)
inactive: T-47D breast 83.8% | BT-549 breast 106% | MDA-MB-435 melanoma 101% | SW-620 colon 97.7% | MCF7 breast 97.6% | HCT-116 colon 102% | HCC-2998 colon 100% | KM12 colon 102%

Cc1cccc2nnc(-c3ccccc3)n12
inactive: T-47D breast 115% | BT-549 breast 98.9% | MDA-MB-435 melanoma 112% | SW-620 colon 112% | MCF7 breast 97% | HCT-116 colon 104% | HCC-2998 colon 102% | KM12 colon 108%
